# From PubChem BioAssay
# Activity calls are given as the source filed them.
# Assays:
# Albumin (Bos taurus) = Albumin (Bos taurus) (UniProt P02769); experiment: compounds binding labelled BSA control protein – biochemical, small-molecule microarray, Alexa647 label, 635/667 nm fluorescence, artefact control for SMM control protein annotation, profiling panel (AID 1118); conditions: BSA-A647 binding, fluorescence 635 nm, higher = more signal;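 further: score merges 667 nm emission intensity and signal-to-noise per printed compound spot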
# Sequence of Albumin (Bos taurus) (P02769 whole entry, looked up): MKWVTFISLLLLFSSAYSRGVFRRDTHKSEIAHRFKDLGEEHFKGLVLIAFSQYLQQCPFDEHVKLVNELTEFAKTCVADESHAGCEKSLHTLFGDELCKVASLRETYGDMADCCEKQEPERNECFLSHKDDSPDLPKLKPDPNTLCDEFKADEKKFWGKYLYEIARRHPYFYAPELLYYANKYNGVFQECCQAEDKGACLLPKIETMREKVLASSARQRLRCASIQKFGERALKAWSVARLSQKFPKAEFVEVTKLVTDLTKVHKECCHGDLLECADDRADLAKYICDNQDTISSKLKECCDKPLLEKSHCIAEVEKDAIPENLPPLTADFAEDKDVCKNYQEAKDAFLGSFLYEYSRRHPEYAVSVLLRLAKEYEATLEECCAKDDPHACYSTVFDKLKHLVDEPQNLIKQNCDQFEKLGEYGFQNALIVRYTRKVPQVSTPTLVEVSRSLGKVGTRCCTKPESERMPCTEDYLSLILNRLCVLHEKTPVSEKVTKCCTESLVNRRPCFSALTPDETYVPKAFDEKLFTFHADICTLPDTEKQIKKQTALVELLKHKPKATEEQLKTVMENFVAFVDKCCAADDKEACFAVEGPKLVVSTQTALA
# [1] = probe aXIP binding to arrayed compounds – biochemical, NeuroSMM set, 635/667 nm fluorescence, primary screen (AID 1119); conditions: small-molecule microarray, higher = more signal, called active from +8 up or from −8 down;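 further: probe is the protein aXip251-270 applied at 1 µg/mL to compound-printed slides; binding of probe to printed compounds measured as 667 nm fluorescence plus signal to noise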
# [2] = probe aNOTCH3 binding on compound microarray – biochemical, small-molecule microarray, 635/667 nm fluorescence, primary screen (AID 1120); conditions: higher = more signal;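 further: probe is a biotin-tagged antibody raised against NOTCH3 rather than NOTCH3 protein; score merges spot fluorescence near 667 nm with spot signal to noise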
# [3] = probe aNOTCH2 binding on compound microarray – biochemical, small-molecule microarray, 635/667 nm fluorescence, primary screen (AID 1121); conditions: higher = more signal;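 further: score merges feature fluorescence read at 667 nm with its signal to noise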
# [4] = target: Carbonic anhydrase 2 (Homo sapiens) (UniProt P00918); experiment: compounds binding carbonic anhydrase 2 – biochemical, small-molecule microarray, Alexa647-labelled CAII, profiling panel (AID 1122); conditions: CAII-A647 binding fluorescence, higher = more signal
# [5] = COS7 lysate on small-molecule microarray, probe aHis, 635 nm (AID 1123); conditions: COS7 cell lysate, fluorescence, higher = more signal;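 further: z-score combines 667nm fluorescence intensity with signal-to-noise per printed compound spot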
# [6] = probe aLAP1 signal on lysate-treated microarray – cell lysate, small-molecule microarray, COS7 lysate, primary screen (AID 1124); conditions: probe aLAP1, fluorescence, higher = more signal;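 further: lysate comes from COS7 cells expressing LAP1 and is applied at 0.3 µg/mL; score merges spot fluorescence near 667 nm with signal-to-noise over triplicate slides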
# Sam68 (KHDRBS1) = experiment: compounds binding KHDRBS1 protein – biochemical, small-molecule microarray, 635 nm fluorescence, primary screen (AID 1125); conditions: higher = more signal;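 further: score merges 667 nm channel intensity with signal to noise over triplicate slides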
# [7] = system: Chordin-like protein 2 (CHRDL2); experiment: compounds binding chordin-like 2 – biochemical, small-molecule microarray, 635 nm fluorescence, primary screen (AID 1126); conditions: fluorescence 635 nm, higher = more signal;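 further: printed compound slides probed with Chrdl2 protein at 4 µg/mL for 1 h at 4 C; score merges 667 nm emission intensity with signal to noise over three replicate slides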
# [8] = target: Concanavalin-A (Canavalia ensiformis) (UniProt P02866); experiment: compounds binding concanavalin A lectin – biochemical, small-molecule microarray, Alexa647 label, 635 nm, artefact control for SMM control protein annotation, primary screen (AID 1127); conditions: ConA-A647 binding fluorescence, higher = more signal;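 further: z combines 667 nm emission intensity with signal-to-noise across three replicate slides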
# Sequence of Concanavalin-A (Canavalia ensiformis) (P02866 whole entry, looked up): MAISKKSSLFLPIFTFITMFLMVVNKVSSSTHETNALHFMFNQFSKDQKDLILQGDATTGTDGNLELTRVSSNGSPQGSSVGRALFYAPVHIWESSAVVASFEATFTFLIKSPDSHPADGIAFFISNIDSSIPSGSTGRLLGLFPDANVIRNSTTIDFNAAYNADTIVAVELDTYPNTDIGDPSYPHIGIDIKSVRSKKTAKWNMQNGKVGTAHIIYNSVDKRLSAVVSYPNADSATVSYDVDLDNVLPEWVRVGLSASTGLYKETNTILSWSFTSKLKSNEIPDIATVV
# [9] = compounds binding Alexa647 anti-His antibody – biochemical, small-molecule microarray, 635 nm fluorescence, artefact control for SMM control protein annotation, primary screen (AID 1128); conditions: higher = more signal;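 further: score merges feature fluorescence with signal-to-noise for each printed compound spot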
# [10] = system: Human papillomavirus type 1a E7 protein (residues 1-88); experiment: HPV1a E7 small-molecule binders, primary screen, biochemical, small-molecule microarray, residues 1-88, 635 nm (AID 1129); conditions: small-molecule microarray binding, fluorescence 635 nm; higher = more signal
# [11] = target: Focal adhesion kinase 1 (Homo sapiens) (UniProt Q05397); experiment: PTK2 protein binding on printed compound slides – biochemical, small-molecule microarray, 635/667 nm fluorescence, BSA, DTT, primary screen (AID 1130); conditions: 635 nm fluorescence, higher = more signal;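 further: composite of spot emission at 667 nm and signal to noise over triplicate slides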
# Sequence of Focal adhesion kinase 1 (Homo sapiens) (Q05397 whole entry, looked up): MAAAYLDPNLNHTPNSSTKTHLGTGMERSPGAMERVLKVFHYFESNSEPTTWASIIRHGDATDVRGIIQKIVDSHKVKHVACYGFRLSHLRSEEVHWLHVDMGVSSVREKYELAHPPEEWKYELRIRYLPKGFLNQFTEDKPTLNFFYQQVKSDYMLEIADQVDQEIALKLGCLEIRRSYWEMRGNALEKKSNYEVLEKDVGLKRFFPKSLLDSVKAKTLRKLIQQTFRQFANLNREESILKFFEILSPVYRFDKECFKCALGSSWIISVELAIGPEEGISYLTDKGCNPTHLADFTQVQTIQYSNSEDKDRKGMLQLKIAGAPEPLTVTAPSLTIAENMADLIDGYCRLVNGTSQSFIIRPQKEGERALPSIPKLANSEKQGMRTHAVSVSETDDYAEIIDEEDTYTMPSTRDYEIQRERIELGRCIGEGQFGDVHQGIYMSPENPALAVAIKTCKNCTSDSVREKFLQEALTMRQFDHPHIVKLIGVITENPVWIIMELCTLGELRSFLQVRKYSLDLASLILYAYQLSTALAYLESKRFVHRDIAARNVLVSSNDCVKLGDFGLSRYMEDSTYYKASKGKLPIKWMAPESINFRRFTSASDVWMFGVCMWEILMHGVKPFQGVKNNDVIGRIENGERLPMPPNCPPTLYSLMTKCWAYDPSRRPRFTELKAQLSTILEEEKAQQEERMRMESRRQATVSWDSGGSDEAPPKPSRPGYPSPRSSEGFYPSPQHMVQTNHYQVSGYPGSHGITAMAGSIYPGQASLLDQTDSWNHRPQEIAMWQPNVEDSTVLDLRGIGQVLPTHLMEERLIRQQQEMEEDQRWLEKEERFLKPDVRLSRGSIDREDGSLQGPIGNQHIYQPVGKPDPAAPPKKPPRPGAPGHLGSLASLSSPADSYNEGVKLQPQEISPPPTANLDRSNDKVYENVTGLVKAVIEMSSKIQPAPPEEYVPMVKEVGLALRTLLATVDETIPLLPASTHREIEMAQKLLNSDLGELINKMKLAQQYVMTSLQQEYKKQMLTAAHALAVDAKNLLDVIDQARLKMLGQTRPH
# [12] = system: Fibrinogen (Alexa647-labelled); experiment: Alexa647-fibrinogen binding to printed small molecules – biochemical, small-molecule microarray, 635/667 nm fluorescence, artefact control for SMM control-protein annotation, profiling panel (AID 1131); conditions: fibrinogen-A647 binding fluorescence, higher = more signal;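 further: z-score merges 667 nm fluorescence with per-spot signal-to-noise over triplicate slides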
# [13] = target: Follistatin (Homo sapiens) (UniProt P19883); experiment: FST protein binding to printed compounds – biochemical, small-molecule microarray, 635/667 nm fluorescence, primary screen (AID 1132); conditions: 635 nm fluorescence, higher = more signal
# Sequence of Follistatin (Homo sapiens) (P19883 whole entry, looked up): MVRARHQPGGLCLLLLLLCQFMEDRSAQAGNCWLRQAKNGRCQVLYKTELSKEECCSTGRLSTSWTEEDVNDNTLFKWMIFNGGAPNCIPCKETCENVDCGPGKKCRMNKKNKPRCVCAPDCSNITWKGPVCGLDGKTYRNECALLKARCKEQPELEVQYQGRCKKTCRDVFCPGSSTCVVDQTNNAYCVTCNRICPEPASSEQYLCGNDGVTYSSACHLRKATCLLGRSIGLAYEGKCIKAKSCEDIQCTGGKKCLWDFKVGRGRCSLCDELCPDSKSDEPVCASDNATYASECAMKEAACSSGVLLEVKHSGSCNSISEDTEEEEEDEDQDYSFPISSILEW
# [14] = target: Fibroblast growth factor 2 (Homo sapiens) (UniProt P09038); experiment: basic fibroblast growth factor binding to printed compounds – biochemical, small-molecule microarray, 635/667 nm fluorescence, primary screen (AID 1133); conditions: FGF2, fluorescence 635/667, higher = more signal
# Sequence of Fibroblast growth factor 2 (Homo sapiens) (P09038 whole entry, looked up): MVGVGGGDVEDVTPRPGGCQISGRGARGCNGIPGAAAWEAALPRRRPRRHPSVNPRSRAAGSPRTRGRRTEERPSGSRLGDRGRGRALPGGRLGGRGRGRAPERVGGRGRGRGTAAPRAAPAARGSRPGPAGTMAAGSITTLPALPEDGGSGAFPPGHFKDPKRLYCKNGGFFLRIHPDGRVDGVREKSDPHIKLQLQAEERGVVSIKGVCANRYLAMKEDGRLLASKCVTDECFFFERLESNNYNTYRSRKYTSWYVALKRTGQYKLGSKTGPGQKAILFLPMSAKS
# [15] = JC-1 mitochondrial potential readout, lung cancer cells – cell-based, A549, JC-1 fluorescence, basal, 24 h, 100 nL, profiling panel (AID 1138); conditions: higher = more signal;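 further: A549 lung adenocarcinoma cells under basal conditions with no added stimulus; test concentration not given here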
# Lefty1 = Lefty1 protein binding to printed compounds – biochemical, small-molecule microarray, 635/667 nm fluorescence, primary screen (AID 1139); conditions: fluorescence 635/667, higher = more signal
# [16] = system: wheat germ agglutinin (Triticum aestivum), Alexa647-labelled; experiment: Alexa647-WGA lectin binding to printed small molecules – biochemical, small-molecule microarray, 635/667 nm fluorescence, artefact control for SMM control-protein annotation, profiling panel (AID 1140); conditions: WGA-A647 binding, 635 nm fluorescence, higher = more signal;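 further: score merges 667 nm feature emission with signal to noise over triplicate slides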
# [17] = target: Luciferin 4-monooxygenase (Photinus pyralis) (UniProt P08659); experiment: inhibition of purified Photinus pyralis luciferase – biochemical, luminescence, purified enzyme, 2006 set, primary screen (AID 1141); conditions: purified firefly luciferase, SteadyGlo luminescence, 30 min; higher = more signal, called active from +8 up or from −8 down;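 further: cell-free assay with purified firefly luciferase at 100 ng per well in PBS; test concentration not given here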
# Sequence of Luciferin 4-monooxygenase (Photinus pyralis) (P08659 whole entry, looked up): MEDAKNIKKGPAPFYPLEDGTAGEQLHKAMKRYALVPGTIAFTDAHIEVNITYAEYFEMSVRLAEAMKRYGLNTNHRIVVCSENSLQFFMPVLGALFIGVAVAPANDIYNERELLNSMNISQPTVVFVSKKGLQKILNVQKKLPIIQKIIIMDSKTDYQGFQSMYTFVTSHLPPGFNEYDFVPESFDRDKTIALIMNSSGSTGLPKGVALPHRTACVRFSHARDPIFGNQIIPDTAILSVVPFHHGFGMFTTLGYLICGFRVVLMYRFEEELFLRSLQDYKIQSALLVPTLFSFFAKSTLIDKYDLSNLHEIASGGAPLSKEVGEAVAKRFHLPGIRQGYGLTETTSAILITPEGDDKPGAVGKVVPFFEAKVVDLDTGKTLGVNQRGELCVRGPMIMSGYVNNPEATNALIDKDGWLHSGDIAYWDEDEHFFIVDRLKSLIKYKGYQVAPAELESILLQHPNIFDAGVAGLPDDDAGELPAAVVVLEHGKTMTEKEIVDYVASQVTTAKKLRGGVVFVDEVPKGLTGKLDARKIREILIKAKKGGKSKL
SMILES,composite z-score (Albumin (Bos taurus)),composite Z-score [1],composite z-score [2],composite z-score [3],composite z-score [4],composite z-score [5],composite z-score [6],composite z-score (Sam68 (KHDRBS1)),composite z-score [7],composite z-score [8],composite z-score [9],composite z-score [10],composite z-score [11],composite z-score [12],composite z-score [13],composite z-score [14],z-score [15],composite z-score (Lefty1),composite z-score [16],z-score [17]
O=C(O)[C@@H]1[C@@H]2C(=O)N(c3ccccc3)C(=O)[C@@H]2C[C@@H]1Sc1ccccc1,-0.037,0.0618 (inactive),-0.0932,-0.0572,0.526,0.796,0.627,-0.983,-1.06,-0.607,-0.102,-0.683,0.236,-1.02,-1.19,-1.16,-0.677,-1.07,0.627,1.35 (inactive)
COC(=O)[C@@]1(Cc2ccc(OC)cc2)[C@H]2c3cc(C(=O)N(C)C)n(Cc4ccc(OC(F)(F)F)cc4)c3C[C@H]2CN1C(=O)c1ccccc1,0.953,0.255 (inactive),0.11,0.141,0.822,1.74,-0.0771,-0.264,-0.899,-0.467,-0.399,0.299,1.14,0.808,-0.295,-0.555,0.517,-0.878,0.0102,0.86 (inactive)
CCCNC(=O)[C@@]1(C)c2ccccc2C(=O)N(c2ccc(C)cn2)[C@H]1c1ccc(CO)cc1,-0.0296,0.164 (inactive),-0.246,-0.108,0.699,-0.604,-0.105,-0.264,0.0286,-0.283,0.0998,-0.268,0.23,-1.78,0.169,-0.465,0.672,-0.0558,-0.311,-0.714 (inactive)
CCCN1C(=O)[C@@]2(Cc3ccccc31)N=C(c1ccc(OCCCO)cc1)O[C@H]2c1ccccc1,-0.324,0.953 (inactive),0.0916,0.0118,0.523,1.88,0.587,1.31,0.201,1.13,0.293,1.17,0.881,0.829,1.23,1.31,1.69,0.256,0.801,-3.25 (inactive)
CCCCC(CC)C(O)C1C=CC2C(=O)N(c3ccccc3)C(=O)C2N1Nc1ccccc1F (stereo not given),0.468,-0.243 (inactive),0.225,-0.153,0.749,2.75,0.51,1.12,-0.904,0.0845,2.22,1.2,0.1,-0.209,0.729,-0.315,-1.04,0.276,0.357,1.61 (inactive)
Cc1ccc(S[C@]2(C(=O)NCC(F)(F)F)CC(=O)N(Cc3cc(C(F)(F)F)cc(C(F)(F)F)c3)[C@@H]2c2ccc(CO)cc2)cc1,-0.658,-0.0775 (inactive),-0.229,-0.164,0.802,-0.551,-0.238,-0.36,-1.19,-0.183,1.86,-1.33,-0.237,-1.09,-0.192,-0.897,0.0304,-0.126,-0.744,-0.46 (inactive)
CCCN1C(=O)[C@]2(Cc3ccccc31)N=C(c1ccc(OCCCO)cc1)O[C@@H]2c1ccccc1,-0.0671,0.0068 (inactive),0.247,-0.125,0.625,2.19,0.402,1.24,-0.184,0.884,1.18,1.22,0.867,0.971,1.3,0.716,-0.23,0.56,1.11,-0.133 (inactive)
O=C(C1N=C(c2ccc(OCCCO)cc2)N(c2ccccc2)O1)N1CCCCC1 (stereo not given),0.909,1.91 (inactive),0.304,0.116,0.718,2.31,0.936,1.29,0.165,1.2,1.94,1.25,0.634,1,1.05,0.423,0.924,0.168,1.31,-10.6 (active)
CC(C)(C)OC(=O)COc1cccc(C(=O)CCN2CCOCC2)c1,0.217,0.784 (inactive),-0.0119,-0.074,-0.382,0.258,-0.281,0.656,0.309,-0.244,-0.413,0.355,-0.272,0.226,-0.35,-0.284,0.583,-0.57,-0.0945,-2.13 (inactive)
C=C[C@@H](OC)[C@H](OC(=O)Nc1ccc(OC)cc1)c1ccc(O)c(F)c1,-0.715,0.656 (inactive),-0.0581,-0.2,0.268,1.93,0.117,0.21,0.746,-0.728,0.0143,-0.0707,0.0004,-0.808,1.2,0.659,-0.116,1.35,-0.251,-3.89 (inactive)
